Measurements from PubChem BioAssay AID504447 (The Scripps Research Institute Molecular Screening Center, 2011).
Entries with a potency or affinity are not part of this list. Active and inactive are the calls of the source. No rule for the calls is given here.

The molecules below were run against Peroxisome proliferator-activated receptor gamma (Homo sapiens) (UniProt P37231) (assay: PPARg partial agonists, dose response, cell-based, luminescence, assay provider (AID 504447)). Settings: cell-based PPARg reporter, luciferase luminescence, partial agonism; series mostly up to 5 µM; fold change activation: at the top concentration.
Chain of Peroxisome proliferator-activated receptor gamma (Homo sapiens) (P37231 whole entry, looked up): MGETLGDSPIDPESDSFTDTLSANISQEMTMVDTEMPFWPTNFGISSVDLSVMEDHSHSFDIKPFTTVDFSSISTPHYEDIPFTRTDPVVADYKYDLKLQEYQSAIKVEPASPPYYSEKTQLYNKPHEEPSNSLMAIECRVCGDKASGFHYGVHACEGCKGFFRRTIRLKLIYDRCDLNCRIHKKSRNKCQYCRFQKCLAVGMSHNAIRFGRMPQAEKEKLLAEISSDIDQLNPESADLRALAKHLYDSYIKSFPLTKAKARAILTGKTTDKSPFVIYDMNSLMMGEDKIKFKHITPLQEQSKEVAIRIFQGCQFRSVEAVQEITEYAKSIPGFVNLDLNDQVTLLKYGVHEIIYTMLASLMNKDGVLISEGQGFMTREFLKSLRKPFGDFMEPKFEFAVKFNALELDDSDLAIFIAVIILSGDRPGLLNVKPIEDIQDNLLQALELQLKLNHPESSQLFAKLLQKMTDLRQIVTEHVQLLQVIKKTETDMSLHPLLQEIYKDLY

Fold change activation, inactive:
COCCn1cnc2c1c(=O)n(Cc1cc(C(C)=O)ccc1OC)c(=O)n2Cc1ccccc1 1.14 fold, O=C(c1nc2ccccn2c1CN1CCCC(O)C1)N1CCN(C2CCCCC2)CC1 (configuration not stated) 1.15 fold, S=C(NCCc1ccccc1)N1CCn2cccc2C1c1ccncc1 (configuration not stated) 1.14 fold, COc1cc(/C=C(\NC(=O)c2ccccc2)C(=O)NC(C(=O)O)c2ccccc2)cc(OC)c1OC (configuration not stated) 0.9 fold, CCC(=O)c1ccc(OCC(=O)OC(C)C(=O)Nc2c(C)n(C)n(-c3ccccc3)c2=O)cc1 (configuration not stated) 1.08 fold, COc1ccc(C=NNS(=O)(=O)c2ccc(F)cc2)cc1COc1cc(F)ccc1[N+](=O)[O-] 1.08 fold, COc1ccc(-c2cc(C(=O)NC(C)c3ccccn3)c3ccccc3n2)cc1OC (configuration not stated) 1.03 fold
